This passage reports Potency results from PubChem BioAssay (Tox21).

Assay [1] is described as follows: A CellTox Green Cytotoxicity Assay to monitor cytotoxicity in HepG2 cells - 0 hour (AID 1224882). Further: nearly all actives have a fitted effect of over 35% in size. Further: potency means the concentration at half of the fitted maximal effect. The method in brief: (§1)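 Measurements at 0, 8, 16, 24, 32 and 40 h of treatment captured CellTox Green fluorescence in HepG2 cells that had been co-plated with reagent and preincubated 5 h at 37 C/5% CO2.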
Assay [2] in a line: A CellTox Green Cytotoxicity Assay to monitor cytotoxicity in HepG2 cells - 32 hour (AID 1224883). Further: nearly all actives have a fitted effect of over 50% in size. Further: potency means the concentration at half of the fitted maximal effect. The method in brief: as §1
Assay [3] can be described thus: A CellTox Green Cytotoxicity Assay to monitor cytotoxicity in HEK293 cells - 8 hour (AID 1224884). Further: nearly all actives have a fitted effect of over 35% in size. Further: potency means the concentration at half of the fitted maximal effect. The method in brief:
(§2)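 Tox21 screen in HEK293: membrane-impermeant cyanine dye fluoresces on binding dead-cell DNA; compound pinned 5 h post-seeding, plates held at 37 C, signal read repeatedly through 40 h.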

Assay [4] is described as follows: qHTS RealTime-Glo MT Cell Viability Assay in HEK293 cells - 24 hour (AID 1224886). Further: nearly all actives have a fitted effect of over 50% in size. Further: potency means the concentration at half of the fitted maximal effect. The method in brief: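 Nonlytic real-time viability readout: viable cells convert prosubstrate to NanoLuc substrate, giving luminescence proportional to live cell number. HEK293, 600 cells/well, compound added after 5 h, continuous culture at 37 C.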
Assay [5] can be described thus: A CellTox Green Cytotoxicity Assay to monitor cytotoxicity in HepG2 cells - 8 hour (AID 1224890). Further: nearly all actives have a fitted effect of over 45% in size. Further: potency means the concentration at half of the fitted maximal effect. A digest of the protocol: as §1
The nature of assay [6]: qHTS assay to identify small molecule antagonists of the estrogen receptor alpha (ER-alpha) signaling pathway using the BG1 cell line in the presence of 0.1 nM 17-beta-estradiol - cell viability counter screen (AID 1259241). Further: nearly all actives have a fitted effect of over 40% in size. The method in brief: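 Live-cell protease activity (CellTiter-Fluor fluorescence, 30 min) was read in the same wells after VM7Luc4E2 cells had been exposed to compounds with 0.1 nM 17beta-estradiol for 22 hr at 37C.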
Background: qHTS replaces the single test concentration by a dilution series.

Assay [7] can be described thus: qHTS assay to identify small molecule antagonists of the androgen receptor (AR) signaling pathway using the MDA cell line in the presence of 0.5 nM R1881 - cell viability counter screen (AID 1259242). Further: nearly all actives have a fitted effect of over 45% in size. Further: potency means the concentration at half of the fitted maximal effect. The method in brief: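 Concentration-response screen of compounds for toxicity in MDA-kb2 reporter cells: 16 hr at 37C with 0.5 nM R1881, endpoint live-cell protease fluorescence measured in the reporter wells.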

For assay [8], the target named is Estrogen receptor (Homo sapiens) (UniProt P03372). Nature of the assay: qHTS assay to identify small molecule antagonists of the estrogen receptor alpha (ER-alpha) signaling pathway using the BG1 cell line in the presence of 0.1 nM 17-beta-estradiol (AID 1259244). Further: nearly all actives have a fitted effect of over 50% in size. The method in brief:
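Compounds were tested against 0.1 nM (final) 17beta-estradiol in VM7Luc4E2 cells, which express full-length ER-alpha and an ERE-luciferase reporter; luminescence was recorded following 22 h exposure.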

Assay [9] is described as follows: qHTS assay to identify small molecule phospholipidosis (PLD) inducers (AID 1259344; active means well fitted curve in the direction sought with a large enough effect; an effect the other way counts as inactive or inconclusive). The method in brief:
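Cells (HepG2, 900 per well) attach for 4 h, receive LipidTOX Red and compound together, incubate 24 h at 37 C, are fixed 30 min with paraformaldehyde/Hoechst, then imaged at one site per well.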

A short description of assay [10]: qHTS assay to identify small molecule HDAC inhibitors (AID 1259364).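 Further: wild-type HCT-116 cells with endogenous class I/II HDAC activity; top concentration of the series differs between compounds; nearly all actives have a fitted effect of over 45% in size.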 The method in brief:
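Screening used wild-type human colon HCT-116 cells incubated overnight, dosed with compounds for 2 hours, and assayed with a homogeneous luminogenic HDAC I/II reagent for 30 minutes at room temperature.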

Assay [11] in a line: qHTS assay to identify small molecule agonists of the sonic hedgehog signaling (Shh) pathway (AID 1259368; calls by dose curve;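 further: NIH/3T3-derived 3T3Gli1-Luc cells carrying a stable Gli1-driven firefly luciferase reporter; series mostly up to about 92 µM; nearly all actives have a fitted effect of over 15% in size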). The method in brief:
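Hedgehog pathway agonism scored by increased firefly luciferase luminescence in 3T3Gli1-Luc cells treated 24 hr at 37 C; detection used a 30 min room-temperature reagent incubation.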

Assay [12] is described as follows: qHTS assay to identify small molecule antagonists of the sonic hedgehog signaling (Shh) pathway (AID 1259369; calls by dose curve; further: nearly all actives have a fitted effect of over 45% in size; further: potency means the concentration at half of the fitted maximal effect). The method in brief:
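NIH/3T3 stable Gli1-Luc clone, 2,000 cells/well, 4hr settle; cpd + conditioned medium 24hr; Luc reagent 30min RT; luminescence.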

A short description of assay [13]: A CellTox Green Cytotoxicity Assay to monitor cytotoxicity in HEK293 cells - 16 hour (AID 1224888). Further: nearly all actives have a fitted effect of over 35% in size. Further: potency means the concentration at half of the fitted maximal effect. The method in brief:
as §2

Assay [14] can be described thus: qHTS RealTime-Glo MT Cell Viability Assay in HepG2 cells - 0 hour (AID 1224889). Further: nearly all actives have a fitted effect of over 50% in size. Further: potency means the concentration at half of the fitted maximal effect. The method in brief: (§3)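 Luminescence read-out: viable HepG2 cells reduce a prosubstrate to a NanoLuc substrate, giving a signal proportional to live cell number. Reads taken at 0, 8, 16, 24, 32 and 40 h of compound exposure at 37 C.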
Assay [15] is described as follows: qHTS assay to identify small molecule HDAC inhibitors - cell viability counter screen (AID 1259365). A digest of the protocol: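 HCT-116 (wild type), 1,500 cells/well, overnight 37C/5% CO2; compound in DMSO 2hr; CellTiter-Glo 30min RT; luminescence read.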
A short description of assay [16]: qHTS RealTime-Glo MT Cell Viability Assay in HepG2 cells - 16 hour (AID 1224885). Further: nearly all actives have a fitted effect of over 50% in size. The method in brief:
as §3

Assay [17] can be described thus: qHTS RealTime-Glo MT Cell Viability Assay in HEK293 cells - 8 hour (AID 1224887). Further: nearly all actives have a fitted effect of over 50% in size. Further: potency means the concentration at half of the fitted maximal effect. A digest of the protocol:
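HEK293 + NanoLuc + prosubstrate, 600 cells/well; 5 h, 37 C/5% CO2; compound 23 nL in DMSO by pintool; 37 C; luminescence read at 0, 8, 16, 24, 32 and 40 h time points.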

Assay [18] is described as follows: qHTS assay to identify small molecule agonists of the sonic hedgehog signaling (Shh) pathway - cell viability counter screen (AID 1259366). Further: nearly all actives have a fitted effect of over 50% in size. Further: potency means the concentration at half of the fitted maximal effect. A digest of the protocol: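 CellTiter-Fluor fluorescence read-out, 1 hr at 37C, added after 23hr compound exposure. Cells: 3T3 Gli1-Luc, an NIH/3T3 clone with stably integrated Gli1-Luc reporter, plated 4hr before compound.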

The target in assay [19] is Androgen receptor (Homo sapiens) (UniProt P10275). The assay can be described thus: qHTS assay to identify small molecule antagonists of the androgen receptor (AR) signaling pathway using the MDA cell line in the presence of 0.5 nM R1881 (AID 1259243). Further: nearly all actives have a fitted effect of over 50% in size. Further: potency means the concentration at half of the fitted maximal effect. A digest of the protocol:
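With R1881 held at 0.5 nM (final), compound effects on MMTV-luciferase expression in MDA-kb2 cells were scored by luminescence after a 16 hr, 37C incubation.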

Assay [20] in a line: qHTS assay to identify small molecule antagonists of the sonic hedgehog signaling (Shh) pathway - cell viability counter screen (AID 1259367). Further: nearly all actives have a fitted effect of over 55% in size. Further: potency means the concentration at half of the fitted maximal effect. The method in brief:
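Cytotoxicity was assessed in parallel with Shh reporter activity by measuring live-cell protease fluorescence (CellTiter-Fluor) in NIH/3T3 cells stably carrying Gli1-Luc, treated with compound under conditioned medium stimulation for 23 hr plus 1 hr reagent incubation.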

Molecules are shown by their SMILES. Inconclusive results are not listed. Activity calls are given as the source filed them. Unless noted, the call rests on the fitted dose curve; in most records, active means well fitted curve in the direction sought with a large enough effect in the repeat runs; inconclusive means weak or mixed curves; inactive means no such curve, though single readings can be large; an effect the other way counts as inactive or inconclusive.

Estrogen receptor (Homo sapiens), sequence (P03372 whole entry, looked up): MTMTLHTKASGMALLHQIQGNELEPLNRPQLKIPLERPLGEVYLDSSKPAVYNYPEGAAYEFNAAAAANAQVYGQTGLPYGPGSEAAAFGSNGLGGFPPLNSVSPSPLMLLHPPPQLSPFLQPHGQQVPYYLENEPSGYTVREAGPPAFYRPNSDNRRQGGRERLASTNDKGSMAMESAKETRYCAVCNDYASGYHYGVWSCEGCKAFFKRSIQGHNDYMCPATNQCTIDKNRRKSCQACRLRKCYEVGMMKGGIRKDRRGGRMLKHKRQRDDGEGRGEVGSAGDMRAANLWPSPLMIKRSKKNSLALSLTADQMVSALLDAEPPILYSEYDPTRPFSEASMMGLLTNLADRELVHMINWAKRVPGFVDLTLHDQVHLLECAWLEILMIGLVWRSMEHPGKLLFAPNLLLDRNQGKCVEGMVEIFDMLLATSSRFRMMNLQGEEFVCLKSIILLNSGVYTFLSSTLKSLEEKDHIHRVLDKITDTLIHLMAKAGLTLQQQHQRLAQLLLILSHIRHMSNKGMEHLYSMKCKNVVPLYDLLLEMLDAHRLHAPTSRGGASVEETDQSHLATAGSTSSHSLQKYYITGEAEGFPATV
Androgen receptor (Homo sapiens), sequence (P10275 whole entry, looked up): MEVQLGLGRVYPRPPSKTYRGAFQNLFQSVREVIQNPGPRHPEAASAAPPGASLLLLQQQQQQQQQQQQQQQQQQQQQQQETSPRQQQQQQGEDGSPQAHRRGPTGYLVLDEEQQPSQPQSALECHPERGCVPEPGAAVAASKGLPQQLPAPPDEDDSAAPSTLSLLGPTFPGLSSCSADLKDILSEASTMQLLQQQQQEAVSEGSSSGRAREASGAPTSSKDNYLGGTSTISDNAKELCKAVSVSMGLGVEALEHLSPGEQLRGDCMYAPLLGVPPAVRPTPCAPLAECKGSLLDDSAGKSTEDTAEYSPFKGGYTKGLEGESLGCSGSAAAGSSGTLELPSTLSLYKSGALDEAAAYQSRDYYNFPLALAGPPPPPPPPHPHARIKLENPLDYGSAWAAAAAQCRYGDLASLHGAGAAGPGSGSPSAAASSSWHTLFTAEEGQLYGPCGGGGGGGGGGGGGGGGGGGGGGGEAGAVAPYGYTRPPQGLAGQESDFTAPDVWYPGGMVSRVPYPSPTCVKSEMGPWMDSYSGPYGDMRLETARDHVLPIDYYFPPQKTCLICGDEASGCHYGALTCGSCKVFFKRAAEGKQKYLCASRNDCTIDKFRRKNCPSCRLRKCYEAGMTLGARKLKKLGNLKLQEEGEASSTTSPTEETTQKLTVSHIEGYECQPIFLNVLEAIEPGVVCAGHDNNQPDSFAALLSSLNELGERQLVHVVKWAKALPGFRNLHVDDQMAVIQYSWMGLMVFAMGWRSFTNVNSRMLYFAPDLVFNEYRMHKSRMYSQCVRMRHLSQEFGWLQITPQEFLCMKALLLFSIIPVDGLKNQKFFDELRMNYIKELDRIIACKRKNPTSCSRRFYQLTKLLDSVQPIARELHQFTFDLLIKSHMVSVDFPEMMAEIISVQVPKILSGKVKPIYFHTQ

As for `CC(C(O)c1ccccc1)N(C)CCOC(c1ccccc1)c1ccccc1` (stereo not given), the Potency result in assay [1], in assay [3], in [6], in assay [8], in assay [9] and in assay [10] was “inactive” each time. Further, the Potency result in assay [11] was “inactive”. Further, the Potency in [2] is 26.8 µM (active); in assay [4], 21.3 µM (active); in [5] it was 26.8 µM (active); in [7], 29.8 µM (active); in assay [12] it was 21.1 µM (active).
In the case of `Clc1ccc(C(Cn2ccnc2)OCc2ccsc2Cl)c(Cl)c1` (stereo not given), the Potency result in [1], in assay [3], in [13], in assay [14], in assay [5] and in assay [6] was “inactive” throughout. In addition, the Potency result in assay [7], in [10], in assay [15] and in assay [11] was “inactive” in each case. Further, the values for the Potency in [2], in assay [4] and in [12] were 23.9 µM (active), 15.1 µM (active) and 11.9 µM (active), respectively.
`CCCCCCCC(C)=O`: the Potency entry in [1], in assay [2], in assay [16], in assay [4], in assay [17] and in assay [13] was “inactive” throughout. Further, the Potency result in assay [14], in assay [5], in [6], in assay [7], in assay [8] and in assay [10] was “inactive” each time. Moreover, the Potency result in assay [15], in assay [18], in assay [11] and in assay [12] was “inactive” each time.
For `Cc1nc(Nc2ncc(C(=O)Nc3c(C)cccc3Cl)s2)cc(N2CCN(CCO)CC2)n1`, the Potency entry in [1], in assay [3], in assay [13], in [5], in [15] and in assay [11] was “inactive” throughout. In assay [12], the Potency result is “inactive”. The Potency in assay [2] was 26.8 µM (active); in assay [4], 30.1 µM (active); in assay [14], 23.9 µM (active); in assay [18], 0.075 µM (active).
For `CC(C)(C)c1cc(CCC(=O)NCCCCCCNC(=O)CCc2cc(C(C)(C)C)c(O)c(C(C)(C)C)c2)cc(C(C)(C)C)c1O`, the Potency entry in assay [1], in assay [2], in assay [3], in assay [13], in assay [14] and in assay [6] was “inactive” throughout. Besides, the Potency entry in [7], in [19], in [8], in assay [15], in assay [18] and in assay [20] was “inactive” each time. For the same molecule, the Potency result in [11] and in assay [12] was “inactive” in each case.
In the case of `Cc1c(C)n(Cc2ccccc2)c2ccc(C(=O)OCCN(C)C)cc12`, the Potency result in assay [1], in assay [3], in assay [17], in [13], in assay [14] and in [6] was “inactive” in each case. Further, the Potency result in assay [15], in [20] and in assay [11] was “inactive” each time. The Potency in assay [2] was 23.9 µM (active); in assay [12] it was 6.68 µM (active).
As to `CCOCN(C(=O)CS(=O)(=O)O)c1c(C)cccc1CC`, the Potency result in assay [1], in assay [2], in assay [16], in assay [4], in assay [17] and in [13] was “inactive” in each case. Moreover, the Potency result in assay [14], in assay [5], in assay [6], in assay [7], in assay [8] and in assay [10] was “inactive” in each case. Further, the Potency result in assay [15], in [18] and in assay [11] was “inactive” throughout.
`O=C1NC2CCCCN2C12CCN(CCCN1c3ccccc3CCc3ccc(Cl)cc31)CC2` (stereo not given): the Potency entry in assay [1], in [3], in [14], in assay [15] and in assay [11] was “inactive” each time. Besides, the Potency in assay [2] was 23.9 µM (active); in assay [4], 8.49 µM (active); in [17], 6.01 µM (active); in assay [7], 26.6 µM (active); in assay [18], 26.6 µM (active); in assay [20] it was 29.8 µM (active). In addition, in assay [12], the Potency was 21.1 µM (active).
Consider `C[n+]1c2cc(N)ccc2cc2ccc(N)cc21` (tested in a mixture with another compound), for which the Potency was 23.9 µM (active) in assay [1]; 21.3 µM (active) in [2]; 23.9 µM (active) in assay [3]; 9.52 µM (active) in [4]; 23.9 µM (active) in [13]; 23.9 µM (active) in [5]. Moreover, the Potency in assay [19] was 13.3 µM (active). Moreover, the Potency result in assay [14], in [10], in [15] and in [11] was “inactive” each time.
